M1 PAM: potentiates human M1 receptor response to acetylcholine; P11229; CHO-K1 hM1, Fluo-8 calcium fluorescence, ACh EC20; 0% = ACh EC20, 100% = maximal ACh; activation, % at 3 µM; 360,000 compounds, 0.088% hits; in the data active means activation above about 19%, passing the limit was not always enough
Target sequence (P11229 whole entry, looked up): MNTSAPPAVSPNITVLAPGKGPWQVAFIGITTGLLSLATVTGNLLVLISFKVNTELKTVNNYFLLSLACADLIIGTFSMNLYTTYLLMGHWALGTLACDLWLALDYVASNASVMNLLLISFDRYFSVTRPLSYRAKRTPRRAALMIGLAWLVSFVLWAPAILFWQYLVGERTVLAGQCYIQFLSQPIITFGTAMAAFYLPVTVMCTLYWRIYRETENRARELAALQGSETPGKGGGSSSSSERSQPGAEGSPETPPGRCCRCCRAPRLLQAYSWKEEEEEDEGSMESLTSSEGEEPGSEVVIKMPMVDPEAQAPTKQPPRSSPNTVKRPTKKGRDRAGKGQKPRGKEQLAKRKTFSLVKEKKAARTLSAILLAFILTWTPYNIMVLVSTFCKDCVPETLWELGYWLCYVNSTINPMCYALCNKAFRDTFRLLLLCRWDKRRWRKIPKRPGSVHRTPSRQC
CHO-K1 Ca antag: M1 antagonist counterscreen hit in parental CHO-K1 cells; AID 602250; inhibition, % at 3 µM; 360,000 compounds, 0.6% hits; ATP-induced calcium, Fluo-8 fluorescence;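 active means inhibition above a per-plate cutoff, the plate's mean sample inhibition plus 3 SD, cut at about 24% in these data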;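 further: 0% = DMSO plus EC80 ATP and 100% = DMSO alone without ATP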
CHO-K1 Ca PAM: nonselective activator or artifact in parental CHO-K1 calcium assay. ATP EC20, Fluo-8 calcium fluorescence; 0% at ATP EC20, 100% at ATP max. activation, % at 3 µM. 360,000 compounds, 0.02% hits;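 active means activation above the run cutoff, the mean activation of all test compounds plus 3 SD, cut at about 40% in these data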;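 further: peak over basal fluorescence ratio in a 140 s read after ATP addition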
M1 ag: agonists of human M1 muscarinic receptor | CHO-K1 hM1, Fluo-8 calcium fluorescence, agonist mode; 0% DMSO, 100% acetylcholine EC100 | P11229 | AID 588814 | activation, % at 3 µM | 360,000 compounds, 0.33% hits;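 active means activation above the run's mean compound activation plus 3 SD, cut at about 16% in these data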;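 further: peak over basal fluorescence ratio within a 140 s kinetic read after compound addition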
CHO-K1 Ca ag: nonselective activator or artifact in parental CHO-K1 cells; Fluo-8 calcium fluorescence; scaled to maximal ATP response, vehicle zero; activation, % at 3 µM; 360,000 compounds, 0.48% hits; AID 602248; in the data active means activation above about 15%;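 further: untransfected CHO-K1 host cells lacking M1 receptor as counterscreen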
CHRM1 antagonist: blocks human M1 muscarinic receptor | P11229 | CHO-K1 hM1, Fluo-8 calcium fluorescence, ACh EC80 antagonist | inhibition, % at 3 µM | 360,000 compounds, 1.3% hits;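 active means percent inhibition above its own plate's cutoff, namely the mean of that plate's compound wells plus 3 SD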;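 further: peak over basal fluorescence ratio during 140 s after agonist addition; 0% = ACh EC80 plus DMSO and 100% = DMSO alone without agonist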
Numbers without * were called inactive. In the library only some 2.4% were active in any assay of this set; here they are far more common.

For CO/N=C/C(C#N)=C/c1cc(C(=O)c2ccccc2)cn1C the results were M1 PAM 13, CHO-K1 Ca antag -2, CHO-K1 Ca PAM 14, M1 ag -8, CHO-K1 Ca ag 0 and CHRM1 antagonist -7.
`CCOC(=O)C1=C(C)NC2=C(C(=O)CCC2)C1c1ccc(N(C)C)cc1` (stereo not given) gave M1 PAM -32, CHO-K1 Ca antag -8, CHO-K1 Ca PAM 10, M1 ag -12, CHO-K1 Ca ag 0 and CHRM1 antagonist 45*.
`CC(C)c1ccc(N=c2c([N+](=O)[O-])nn(-c3ccc4c(c3)OCCO4)n2O)cc1` gave M1 PAM -24, CHO-K1 Ca antag -12, CHO-K1 Ca PAM 9, M1 ag -5, CHO-K1 Ca ag 9 and CHRM1 antagonist 39*.
For CCOC(=O)c1cnc(-n2[nH]c(C)c(Cc3ccccc3)c2=O)[nH]c1=O the results were M1 PAM 8, CHO-K1 Ca antag -3, CHO-K1 Ca PAM 5, M1 ag -3, CHO-K1 Ca ag 0 and CHRM1 antagonist -4.
For CCCCN(C(C)=O)c1ccc2c(c1)C1CC2CCN1C(=O)OCc1ccccc1 (stereo not given) the results were M1 PAM -14, CHO-K1 Ca antag 12, CHO-K1 Ca PAM -6, M1 ag -7, CHO-K1 Ca ag 2 and CHRM1 antagonist 34*.
O=C(CN1CCc2ccccc21)NCc1ccc2c(c1)OCO2 was read as M1 PAM 0, CHO-K1 Ca antag 29*, CHO-K1 Ca PAM -16, M1 ag -8, CHO-K1 Ca ag 0 and CHRM1 antagonist 1.
Cc1c(NC(=O)c2cc(CC(C)C)on2)c(=O)n(-c2ccccc2)n1C was read as M1 PAM 11, CHO-K1 Ca antag 2, CHO-K1 Ca PAM 17, M1 ag -13, CHO-K1 Ca ag 0 and CHRM1 antagonist -24.
O=C1C=C(NC(=O)Nc2ccc(Cl)c(Cl)c2)CCC1 was read as M1 PAM -12, CHO-K1 Ca antag 30*, CHO-K1 Ca PAM -2, M1 ag 1, CHO-K1 Ca ag 7 and CHRM1 antagonist 13.
For COc1cc(C=C2C(=O)C=CC2=O)ccc1O the results were CHO-K1 Ca antag -46, CHO-K1 Ca PAM 43* and CHO-K1 Ca ag 3.
For Cc1ccc(SCC(=O)Nc2ccc(N3CCN(C)CC3)c(F)c2)c(C)c1 the results were M1 PAM -38, CHO-K1 Ca antag -13, CHO-K1 Ca PAM 20, M1 ag -16, CHO-K1 Ca ag 2 and CHRM1 antagonist 30*.
For COc1ccc(-n2nc(C(=O)NCC(=O)NCCCN3CCCCCC3)c3ccccc3c2=O)cc1Cl the results were M1 PAM -23, CHO-K1 Ca antag -20, CHO-K1 Ca PAM 16, M1 ag 0, CHO-K1 Ca ag 0 and CHRM1 antagonist 50*.
`COc1cc2[nH]c(=O)n(CCC(=O)N3CC=C(c4ccccc4)CC3)c(=O)c2cc1OC` gave M1 PAM -2, CHO-K1 Ca antag -13, CHO-K1 Ca PAM 9, M1 ag -2, CHO-K1 Ca ag 1 and CHRM1 antagonist 16.
`COCCNC(=O)C1(C)CCCN(C(=O)c2cc(C)oc2C)C1` (stereo not given) gave M1 PAM 6, CHO-K1 Ca antag -11, CHO-K1 Ca PAM 16, M1 ag 0, CHO-K1 Ca ag 0 and CHRM1 antagonist -11.
`CCN1CCN(C(C)C(=O)NC2CCCCC2)CC1` (stereo not given) gave M1 PAM 7, CHO-K1 Ca antag -10, CHO-K1 Ca PAM 16, M1 ag -3, CHO-K1 Ca ag 0 and CHRM1 antagonist -16.
COC(=O)[C@@]1(Sc2ccc(C)cc2)CC(=O)N(C(=O)c2ccccc2)[C@@H]1c1ccccc1 was read as CHO-K1 Ca antag -12, CHO-K1 Ca PAM 6 and CHO-K1 Ca ag 4.
Screening O=C(COC(=O)c1cncc(Br)c1)NCCC1=CCCCC1 returned M1 PAM 6, CHO-K1 Ca antag -4, CHO-K1 Ca PAM 12, M1 ag -4, CHO-K1 Ca ag 0 and CHRM1 antagonist -27.
